In PubChem BioAssay AID1159580 (chemical genetic matrix, 2015):
Several values for one entry are separate records, joined by “and”; a condition that tells them apart may be missing. Equal values may be shown once. Among all 5,500 compounds or so, about 2,000 (36%) were called active. Roughly 18% stayed inconclusive and do not appear here. Rule as the data show it: active = normalized growth mostly below about 0.91 (no sharp cut-off); inconclusive = no clear call, values can overlap the other calls; inactive = mostly above about 0.92. This is one part of the list.

Test: chemical genetic growth profiling, strain panel (AID 1159580);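 also: tested at 20 µM; growth read once vehicle control cultures reached saturation at 30 °C; 1 = growth at the plate median or of vehicle wells; lower values mean less growth of the strain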
Settings: S. cerevisiae deletion strains, growth OD

Measured: normalized growth

CCOC(=O)[C@H](CCc1ccccc1)N[C@H]1CCc2ccccc2N(CC(=O)O)C1=O
inactive: locus YAL013W, strain DEP1, stronger effect = lower value 0.989 | locus YAL021C, strain ccr4, stronger effect = lower value 0.961 | locus YAL026C, strain drs2, stronger effect = lower value 0.959 | locus YAL030W, strain snc1, stronger effect = lower value 0.992 | locus YBL061C, strain skt5, stronger effect = lower value 0.988 | locus YBR009C, strain hhf1, stronger effect = lower value 0.973 | locus YBR021W, strain FUR4, stronger effect = lower value 0.978 | locus YBR023C, strain chs3, stronger effect = lower value 0.989 | locus YBR171W, strain sec66, stronger effect = lower value 0.976 | locus YBR229C, strain ROT2, stronger effect = lower value 0.986 | locus YBR231C, strain swc5, stronger effect = lower value 0.96 | locus YBR279W, strain paf1, stronger effect = lower value 0.987 | locus YCL011C, strain gbp2, stronger effect = lower value 0.992 | locus YCL016C, strain dcc1, stronger effect = lower value 0.981 | locus YCL029C, strain bik1, stronger effect = lower value 0.966 | locus YCL061C, strain MRC1, stronger effect = lower value 0.979 | locus YCL069W, strain vba3, stronger effect = lower value 0.99 | locus YCR088W, strain abp1, stronger effect = lower value 0.975 | locus YDL005C, strain med2, stronger effect = lower value 0.972 | locus YDL035C, strain GPR1, stronger effect = lower value 0.998 | locus YDL040C, strain nat1, stronger effect = lower value 0.995 | locus YDL074C, strain BRE1, stronger effect = lower value 0.998 | locus YDL101C, strain DUN1, stronger effect = lower value 0.983 | locus YDL134C, strain PPH21, stronger effect = lower value 0.998 | locus YDL185W, strain tfp1, stronger effect = lower value 0.978 | locus YDL192W, strain arf1, stronger effect = lower value 0.97 | locus YDR001C, strain nth1, stronger effect = lower value 1.01 | locus YDR069C, strain doa4, stronger effect = lower value 0.978 | locus YDR101C, strain arx1, stronger effect = lower value 0.98 | locus YDR137W, strain rgp1, stronger effect = lower value 0.992 | locus YDR150W, strain NUM1, stronger effect = lower value 0.987 | locus YDR159W, strain sac3, stronger effect = lower value 1.01 | locus YDR162C, strain NBP2, stronger effect = lower value 0.987 | locus YDR195W, strain ref2 0.961 | locus YDR297W, strain sur2, stronger effect = lower value 0.99 | locus YDR318W, strain mcm21, stronger effect = lower value 0.977 | locus YDR334W, strain swr1, stronger effect = lower value 0.988 | locus YDR335W, strain msn5, stronger effect = lower value 0.983 | locus YDR388W, stronger effect = lower value 0.976 | locus YDR392W, strain spt3, stronger effect = lower value 0.963 | locus YDR502C, strain sam2, stronger effect = lower value 0.985 | locus YEL003W, strain gim4, stronger effect = lower value 0.992 | locus YEL037C, strain rad23, stronger effect = lower value 0.982 | locus YEL061C, strain CIN8 (second series), stronger effect = lower value 0.986 | locus YEL061C, strain CIN8, stronger effect = lower value 0.989 | locus YER015W, strain faa2, stronger effect = lower value 0.985 | locus YER016W, strain bim1, stronger effect = lower value 0.979 | locus YER110C, stronger effect = lower value 0.979 | locus YER111C, strain swi4, stronger effect = lower value 1 | locus YER155C, strain BEM2 (second series), stronger effect = lower value 0.902 | locus YER155C, strain BEM2, stronger effect = lower value 0.984 | locus YER167W, strain BCK2, stronger effect = lower value 0.984 | locus YFR010W, strain ubp6, stronger effect = lower value 0.982 | locus YGL078C, strain dbp3, stronger effect = lower value 0.977 | locus YGL086W, strain mad1, stronger effect = lower value 0.988 | locus YGL167C, strain pmr1, stronger effect = lower value 0.983 | locus YGL173C, strain kem1, stronger effect = lower value 0.974 | locus YGL227W, strain vid30, stronger effect = lower value 0.965 | locus YGL240W, strain doc1, stronger effect = lower value 0.949 | locus YGL248W, strain PDE1, stronger effect = lower value 0.983 | locus YGL253W, strain hxk2, stronger effect = lower value 0.999 | locus YGR078C, strain PAC10, stronger effect = lower value 1.01 | locus YGR135W, strain pre9, stronger effect = lower value 0.985 | locus YGR229C, strain SMI1, stronger effect = lower value 0.994 | locus YGR252W, strain gcn5, stronger effect = lower value 1.04 | locus YHR013C, strain ard1, stronger effect = lower value 0.977 | locus YHR027C, strain rpn1, stronger effect = lower value 0.992 | locus YHR030C, strain SLT2, stronger effect = lower value 0.981 and 0.964 | locus YHR079C, strain IRE1 (second series), stronger effect = lower value 0.969 | locus YHR079C, strain IRE1, stronger effect = lower value 0.964 | locus YHR094C, strain hxt1, stronger effect = lower value 0.976 | locus YHR129C, strain ARP1, stronger effect = lower value 0.988 | locus YHR142W, strain chs7, stronger effect = lower value 0.986 | locus YHR200W, strain rpn10, stronger effect = lower value 0.979 | locus YIL066C, strain RNR3, stronger effect = lower value 0.985 | locus YIL073C, strain SPO22, stronger effect = lower value 1.01 | locus YIL125W, strain kgd1, stronger effect = lower value 0.978 | locus YIR030C, strain dcg1, stronger effect = lower value 0.968 | locus YJL092W, strain hpr5, stronger effect = lower value 0.988 | locus YJL095W, strain BCK1 (second series), stronger effect = lower value 0.979 | locus YJL095W, strain BCK1, stronger effect = lower value 0.99 and 0.984 | locus YJL115W, strain asf1, stronger effect = lower value 0.969 | locus YJL129C, strain trk1, stronger effect = lower value 0.973 | locus YJL134W, strain LCB3, stronger effect = lower value 0.979 | locus YJL154C, strain vps35, stronger effect = lower value 0.992 | locus YJL164C, strain tpk1, stronger effect = lower value 0.97 | locus YJL166W, strain qcr8, stronger effect = lower value 0.964 | locus YJL168C, strain set2, stronger effect = lower value 0.973 | locus YJL187C, strain SWE1 (second series), stronger effect = lower value 0.986 | locus YJR043C, strain POL32, stronger effect = lower value 0.984 | locus YJR066W, strain TOR1, stronger effect = lower value 0.942
